# Test results reported in PubChem BioAssay (EPA / NIEHS).
# Calls of active or inactive are those of the source. How the source made its calls: active means hit-call score of the fitted dose curve at least 0.9, where 1 is the maximum; inactive means score below 0.9.
# How the values were obtained:
# Details in all cases: mRNA level, 48 h; actives raise or lower the signal
# [1] = read-out: growth arrest and DNA damage 45 (GADD45B), GADD45B (gene 4616); assay: LTEA_HepaRG_GADD45B: Life Technologies and Expression Analysis (LTEA) Assay for growth arrest and DNA damage 45 (GADD45B) using HepaRG (AID 2283461)
# Summary of the method: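 Transcript level quantified by Fluidigm TaqMan qRT-PCR with three housekeeping genes for normalization, analyzed for up- or down-regulation against 0.5% DMSO. HepaRG cultures dosed 48 h at eight half-log concentrations up to 100 uM, duplicates.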
# [2] = read-out: ABC Transporter (ABCC3), ABCC3 (gene 8714); assay: LTEA_HepaRG_ABCC3: Life Technologies and Expression Analysis (LTEA) Assay for ABC Transporter (ABCC3) using HepaRG (AID 2283462)
# Summary of the method: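 Transcript level by TaqMan qRT-PCR, normalised to three housekeeping genes, fitted in both directions relative to vehicle. Chemicals tested in duplicate at eight half-log concentrations up to 100 uM for 48 h on HepaRG cells (0.5% DMSO).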
# [3] = read-out: ABC Transporter (ABCC2), ABCC2 (gene 1244); assay: LTEA_HepaRG_ABCC2: Life Technologies and Expression Analysis (LTEA) Assay for ABC Transporter (ABCC2) using HepaRG (AID 2283464)
# Summary of the method: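 Endpoint is ABCC2 transcript level from qRT-PCR, normalized to three housekeeping genes and fitted bidirectionally relative to DMSO. Human HepaRG cells received test chemical for 48 h at up to 100 uM (8 points, half-log steps, 0.5% DMSO), duplicate wells.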
# [4] = read-out: Broad substrate specificity ATP-binding cassette transporter ABCG2 (Homo sapiens) (UniProt Q9UNQ0); assay: LTEA_HepaRG_ABCG2: Life Technologies and Expression Analysis (LTEA) Assay for ABC Transporter (ABCG2) using HepaRG (AID 2283465)
# Summary of the method: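 Differentiated HepaRG cells were exposed for 48 h in serum-free induction medium to 8 half-log concentrations, top 100 uM, in 0.5% DMSO. ABCG2 mRNA was measured by qRT-PCR, normalized to ACTB, GAPDH and POLR2A, with bidirectional fitting versus DMSO.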
# [5] = read-out: ATP-citrate lyase (ACLY), ACLY (gene 47); assay: LTEA_HepaRG_ACLY: Life Technologies and Expression Analysis (LTEA) Assay for ATP-citrate lyase (ACLY) using HepaRG (AID 2283466)
# Summary of the method: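 Differentiated HepaRG cells exposed 48 h in serum-free induction medium to eight half-log concentrations up to 100 uM in 0.5% DMSO, duplicates. Transcript measured by Fluidigm TaqMan qRT-PCR, normalized to ACTB, GAPDH, POLR2A; bidirectional fit versus DMSO.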
# [6] = read-out: Peroxisomal acyl-coenzyme A oxidase 1 (ACOX1) gene, ACOX1 (gene 51); assay: LTEA_HepaRG_ACOX1: Life Technologies and Expression Analysis (LTEA) Assay for Peroxisomal acyl-coenzyme A oxidase 1 (ACOX1) gene using HepaRG (AID 2283467)
# Summary of the method: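 HepaRG cells, plated 48 h then switched to serum-free induction medium, were exposed in duplicate for 48 h to 8-point half-log concentrations up to 100 uM in 0.5% DMSO. ACOX1 mRNA was measured by qRT-PCR, normalized to ACTB/GAPDH/POLR2A, and fitted bidirectionally versus DMSO.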
# [7] = read-out: Alkaline Phosphatase, Placental (ALPP) gene, ALPP (gene 250); assay: LTEA_HepaRG_ALPP: Life Technologies and Expression Analysis (LTEA) Assay for Alkaline Phosphatase, Placental (ALPP) gene using HepaRG (AID 2283468)
# Summary of the method: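 ALPP transcript level, measured by qRT-PCR and normalized to three housekeeping genes (ACTB, GAPDH, POLR2A), after 48 h dosing of differentiated HepaRG in serum-free induction medium. Top concentration 100 uM with half-log dilutions (8 points, 0.5% DMSO, duplicates); bidirectional fitting relative to DMSO.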
# [8] = read-out: Bcl-2 (BAD) gene, BAD (gene 572); assay: LTEA_HepaRG_BAD: Life Technologies and Expression Analysis (LTEA) Assay for Bcl-2 (BAD) gene using HepaRG (AID 2283469)
# Summary of the method: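 Differentiated HepaRG cells were exposed in duplicate in 0.5% DMSO for 48 h to eight-point half-log concentrations up to 100 uM. BAD mRNA was measured by Fluidigm TaqMan qRT-PCR, normalized to ACTB, GAPDH and POLR2A, and fitted bidirectionally against DMSO.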
# [9] = read-out: Bcl-2 (BAX) gene, BAX (gene 581); assay: LTEA_HepaRG_BAX: Life Technologies and Expression Analysis (LTEA) Assay for Bcl-2 (BAX) gene using HepaRG (AID 2283470)
# Summary of the method: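 Differentiated HepaRG cells exposed 48 h in serum-free induction medium, eight half-log concentrations from 100 uM, in duplicate, 0.5% DMSO vehicle. BAX mRNA by TaqMan qRT-PCR, normalised to ACTB, GAPDH and POLR2A.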
# [10] = read-out: adenosine kinase (ADK) gene, ADK (gene 132); assay: LTEA_HepaRG_ADK: Life Technologies and Expression Analysis (LTEA) Assay for adenosine kinase (ADK) gene using HepaRG (AID 2283471)
# Summary of the method: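 Differentiated HepaRG cells dosed 48 h in serum-free induction medium, 0.5% DMSO vehicle, eight half-log concentrations from 100 uM, in duplicate. ADK mRNA by TaqMan qRT-PCR normalised to ACTB, GAPDH, POLR2A; bidirectional fit versus DMSO.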
# [11] = read-out: Alpha-fetoprotein (AFP) gene, AFP (gene 174); assay: LTEA_HepaRG_AFP: Life Technologies and Expression Analysis (LTEA) Assay for Alpha-fetoprotein (AFP) gene using HepaRG (AID 2283472)
# Summary of the method: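 Differentiated human HepaRG cells exposed 48 h in serum-free induction medium, 8-point half-log series from 100 uM in 0.5% DMSO, duplicate. AFP mRNA by qRT-PCR, normalized to ACTB, GAPDH, POLR2A; bidirectional fit vs DMSO.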
# [12] = read-out: BCL2L11 (gene 10018); assay: LTEA_HepaRG_BCL2L11: Life Technologies and Expression Analysis (LTEA) Assay for Bcl-2 (BCL2L11) gene using HepaRG (AID 2283473)
# Summary of the method: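 BCL2L11 transcript levels are measured by Fluidigm qRT-PCR, normalized to three housekeeping genes. HepaRG cultures were plated 48 h, then treated 48 h with test chemical (top 100 uM, half-log, 0.5% DMSO vehicle); curves were fitted bidirectionally against DMSO.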
# [13] = read-out: Apolipoprotein A-V (APOA5) gene, APOA5 (gene 116519); assay: LTEA_HepaRG_APOA5: Life Technologies and Expression Analysis (LTEA) Assay for Apolipoprotein A-V (APOA5) gene using HepaRG (AID 2283474)
# Summary of the method: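 APOA5 transcript levels were quantified by qRT-PCR, normalized to three housekeeping genes, after 48 h chemical treatment of HepaRG cells (8 points, 100 uM maximum, half-log steps, 0.5% DMSO). Curves fitted in both directions against vehicle.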
# [14] = read-out: Apoptosis regulator Bcl-2 (Homo sapiens) (UniProt P10415); assay: LTEA_HepaRG_BCL2: Life Technologies and Expression Analysis (LTEA) Assay for Bcl-2 gene using HepaRG (AID 2283475)
# Summary of the method: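 Differentiated human HepaRG cells in serum-free induction medium exposed 48 h, in duplicate, to 8-point half-log series from 100 uM in 0.5% DMSO. BCL2 mRNA by qRT-PCR (TaqMan/Fluidigm), normalized to ACTB, GAPDH, POLR2A; bidirectional fit against DMSO.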
# [15] = read-out: Bcl-2 (BID) gene, BID (gene 637); assay: LTEA_HepaRG_BID: Life Technologies and Expression Analysis (LTEA) Assay for Bcl-2 (BID) gene using HepaRG (AID 2283476)
# Summary of the method: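 Gene expression by qRT-PCR in HepaRG cells after 48 h exposure, duplicate wells, eight half-log concentrations topping at 100 uM in 0.5% DMSO. Normalized to ACTB, GAPDH, POLR2A; bidirectional fitting relative to DMSO.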
# [16] = read-out: Caspase-3 (Homo sapiens) (UniProt P42574); assay: LTEA_HepaRG_CASP3: Life Technologies and Expression Analysis (LTEA) Assay for cysteine-aspartic acid protease (CASP3) using HepaRG (AID 2283477)
# Summary of the method: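 Expression of CASP3 was quantified by TaqMan qRT-PCR against three housekeeping genes (ACTB, GAPDH, POLR2A), bidirectionally versus 0.5% DMSO. HepaRG cultures received compounds in duplicate, top 100 uM with half-log steps, for 48 h in serum-free induction medium.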
# [17] = read-out: cysteine-aspartic acid protease (CASP8), CASP8 (gene 841); assay: LTEA_HepaRG_CASP8: Life Technologies and Expression Analysis (LTEA) Assay for cysteine-aspartic acid protease (CASP8) using HepaRG (AID 2283480)
# Summary of the method: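 Differentiated HepaRG cells in serum-free induction medium, 48 h exposure, eight-point half-log series from 100 uM in 0.5% DMSO, duplicates. CASP8 mRNA by qRT-PCR, normalized to ACTB, GAPDH, POLR2A; bidirectional fit versus DMSO.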
# [18] = read-out: Cytochrome P450 (CYP1A2), CYP1A2 (gene 1544); assay: LTEA_HepaRG_CYP1A2: Life Technologies and Expression Analysis (LTEA) Assay for Cytochrome P450 (CYP1A2) using HepaRG (AID 2283479)
# Summary of the method: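 CYP1A2 transcript measured by TaqMan qRT-PCR against three housekeeping genes after 48-hour chemical exposure of HepaRG cells. Eight-point half-log series topping at 100 uM in 0.5% DMSO, duplicates; gain or loss fitted relative to vehicle.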
# [19] = read-out: Cytochrome P450 (CYP24A1), CYP24A1 (gene 1591); assay: LTEA_HepaRG_CYP24A1: Life Technologies and Expression Analysis (LTEA) Assay for Cytochrome P450 (CYP24A1) using HepaRG (AID 2283478)
# Summary of the method: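 mRNA of CYP24A1 quantified by TaqMan qRT-PCR (ACTB/GAPDH/POLR2A normalization) after 48 h chemical exposure of HepaRG cells, top concentration 100 uM, half-log steps, 0.5% DMSO vehicle, duplicates. Curves fitted bidirectionally against DMSO baseline.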
# Sequence of Broad substrate specificity ATP-binding cassette transporter ABCG2 (Homo sapiens) (Q9UNQ0 whole entry, looked up): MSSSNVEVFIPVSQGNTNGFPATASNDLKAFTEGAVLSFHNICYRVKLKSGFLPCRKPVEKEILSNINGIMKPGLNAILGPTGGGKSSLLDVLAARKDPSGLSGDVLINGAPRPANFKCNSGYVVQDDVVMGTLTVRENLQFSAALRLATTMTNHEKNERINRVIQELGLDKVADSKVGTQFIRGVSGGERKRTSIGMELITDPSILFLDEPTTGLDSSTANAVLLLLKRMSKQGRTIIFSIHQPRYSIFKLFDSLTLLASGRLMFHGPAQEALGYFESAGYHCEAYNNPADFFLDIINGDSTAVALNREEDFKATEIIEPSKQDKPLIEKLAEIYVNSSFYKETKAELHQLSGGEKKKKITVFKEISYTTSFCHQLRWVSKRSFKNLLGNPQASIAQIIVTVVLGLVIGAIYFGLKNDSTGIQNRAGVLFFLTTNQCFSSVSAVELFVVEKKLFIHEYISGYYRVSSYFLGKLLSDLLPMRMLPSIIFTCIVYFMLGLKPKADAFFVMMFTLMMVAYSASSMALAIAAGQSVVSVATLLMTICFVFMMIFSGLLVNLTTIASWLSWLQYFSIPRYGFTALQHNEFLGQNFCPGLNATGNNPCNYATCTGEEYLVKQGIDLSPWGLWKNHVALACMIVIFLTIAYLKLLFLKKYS
# Sequence of Apoptosis regulator Bcl-2 (Homo sapiens) (P10415 whole entry, looked up): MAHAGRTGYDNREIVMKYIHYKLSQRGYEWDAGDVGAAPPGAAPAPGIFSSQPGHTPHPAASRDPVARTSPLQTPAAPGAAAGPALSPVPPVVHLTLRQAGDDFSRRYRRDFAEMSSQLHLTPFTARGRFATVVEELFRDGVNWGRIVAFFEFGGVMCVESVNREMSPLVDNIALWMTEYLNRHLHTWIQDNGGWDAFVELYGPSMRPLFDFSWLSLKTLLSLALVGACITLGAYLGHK
# Sequence of Caspase-3 (Homo sapiens) (P42574 whole entry, looked up): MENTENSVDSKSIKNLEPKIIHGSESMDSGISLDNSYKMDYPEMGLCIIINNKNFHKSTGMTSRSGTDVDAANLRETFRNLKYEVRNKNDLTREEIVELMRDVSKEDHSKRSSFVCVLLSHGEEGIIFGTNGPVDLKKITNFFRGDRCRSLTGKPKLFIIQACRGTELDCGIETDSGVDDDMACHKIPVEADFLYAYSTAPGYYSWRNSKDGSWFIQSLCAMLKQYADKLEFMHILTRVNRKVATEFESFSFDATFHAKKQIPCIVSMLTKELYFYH
smiles,measurement,setting,value
CC(C)=CCC/C(C)=C/CO,outcome,[1],inactive
same,outcome,[2],inactive
same,outcome,[3],inactive
same,outcome,[4],inactive
same,outcome,[5],inactive
same,outcome,[6],inactive
same,outcome,[7],inactive
same,outcome,[8],inactive
same,outcome,[9],inactive
same,outcome,[10],inactive
same,outcome,[11],inactive
same,outcome,[12],inactive
same,outcome,[13],inactive
same,outcome,[14],inactive
same,outcome,[15],inactive
same,outcome,[16],inactive
same,outcome,[17],inactive
C1=CCCC=CCCC=CCC1,outcome,[1],inactive
same,outcome,[2],inactive
same,outcome,[3],inactive
same,outcome,[4],inactive
same,outcome,[5],inactive
same,outcome,[6],inactive
same,outcome,[7],inactive
same,outcome,[8],inactive
same,outcome,[9],inactive
same,outcome,[10],inactive
same,outcome,[11],inactive
same,outcome,[12],inactive
same,outcome,[13],inactive
same,outcome,[14],inactive
same,outcome,[15],inactive
same,outcome,[16],inactive
same,outcome,[18],inactive
CC(C)CC(C)(O)C#CC(C)(O)CC(C)C (stereo not given),outcome,[1],inactive
same,outcome,[2],inactive
same,outcome,[3],inactive
same,outcome,[4],inactive
same,outcome,[5],inactive
same,outcome,[6],inactive
same,outcome,[7],inactive
same,outcome,[8],inactive
same,outcome,[9],inactive
same,outcome,[10],inactive
same,outcome,[11],inactive
same,outcome,[12],inactive
same,outcome,[13],inactive
same,outcome,[14],inactive
same,outcome,[15],inactive
same,outcome,[16],inactive
same,outcome,[19],inactive
same,outcome,[18],inactive
same,outcome,[17],inactive
CC[C@H](C)C(=O)O[C@H]1C[C@@H](C)C=C2C=C[C@H](C)[C@H](CC[C@@H]3C[C@@H](O)CC(=O)O3)[C@H]21,outcome,[1],inactive
same,outcome,[2],inactive
same,outcome,[3],inactive
same,outcome,[4],inactive
same,AC50,[5],14.8 µM (active)
same,outcome,[6],inactive
same,outcome,[7],inactive
same,outcome,[8],inactive
same,outcome,[9],inactive
same,outcome,[10],inactive
same,outcome,[11],inactive
same,outcome,[12],inactive
same,AC50,[13],9.92 µM (active)
same,outcome,[14],inactive
same,outcome,[15],inactive
same,outcome,[16],inactive
same,outcome,[19],inactive
same,AC50,[18],6.18 µM (active)
same,outcome,[17],inactive
CC(C)=CCCC(C)=CC=O,outcome,[1],inactive
same,outcome,[2],inactive
same,outcome,[3],inactive
same,outcome,[4],inactive
same,outcome,[5],inactive
same,outcome,[6],inactive
same,outcome,[7],inactive
same,outcome,[8],inactive
same,outcome,[9],inactive
same,outcome,[10],inactive
same,outcome,[11],inactive
same,outcome,[12],inactive
same,outcome,[13],inactive
same,outcome,[14],inactive
same,outcome,[15],inactive
same,outcome,[16],inactive
same,outcome,[19],inactive
same,outcome,[18],inactive
